RORgamma inh – inhibitors of mouse ROR gamma transcriptional activity; 5.4% of 310,000 active; P51450; Potency, µM (doses to about 53.6 µM), most hits filed as inhibitors; Drosophila S2 Gal4-RORgamma UAS-luciferase reporter, 20 h; AID 2551; further: nearly all actives have a fitted effect of over 60% in size
Target sequence (P51450 whole entry, looked up, the tested form may be a part): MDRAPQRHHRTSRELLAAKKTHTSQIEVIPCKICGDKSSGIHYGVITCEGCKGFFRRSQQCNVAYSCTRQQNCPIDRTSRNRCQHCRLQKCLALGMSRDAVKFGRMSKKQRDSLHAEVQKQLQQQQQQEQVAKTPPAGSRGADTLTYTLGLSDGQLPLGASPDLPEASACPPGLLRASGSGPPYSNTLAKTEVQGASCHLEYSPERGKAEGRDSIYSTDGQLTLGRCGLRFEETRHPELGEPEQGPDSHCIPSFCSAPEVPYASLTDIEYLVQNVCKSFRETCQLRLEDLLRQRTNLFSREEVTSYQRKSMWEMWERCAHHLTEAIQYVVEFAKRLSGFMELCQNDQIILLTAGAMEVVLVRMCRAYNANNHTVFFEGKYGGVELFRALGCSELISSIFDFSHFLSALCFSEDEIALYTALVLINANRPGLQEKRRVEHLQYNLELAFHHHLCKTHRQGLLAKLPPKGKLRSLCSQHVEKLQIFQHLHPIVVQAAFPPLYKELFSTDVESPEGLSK
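Drosophila S2 cells stably expressing Gal4-DBD/mouse RORγ fusion under metallothionein promoter plus UAS-luciferase; compound 1 h, then 700 uM CuSO4 induction for 20 h at ambient temperature; inhibition read as reduced luminescence.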
SW480 rereplic – inducers of DNA re-replication in SW480 colon cancer cells. SW480 DNA re-replication, Hoechst DNA content imaging, 48 h. Potency, µM (doses to about 46.1 µM), most hits filed as activators. 1.8% of 340,000 active; further: nearly all actives have a fitted effect of over 55% in size
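DNA re-replication was detected as more nuclei of elevated Hoechst intensity after 48 hr exposure to compound (23 nL pinned per well of 250 cells).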
BCR signal inh – blocks chronic active B-cell receptor signaling; ABC-DLBCL IkBa-CBG/CBR reporter, luminescence ratio, 4 h; 0.05% of 340,000 active; AID 493014; Potency, µM (titrated, usually from 46.1 µM), actives largely listed as inhibitors; active means well fitted inhibition curve with a large enough effect in the signal ratio, with a control signal flat, not every such curve was filed as active; inconclusive means small, poorly fitted or top-dose-only effect, or effect the other way, or a change in a side signal; the % refers to the signal ratio
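TMD8 human ABC-DLBCL cells with doxycycline-inducible IκBα–green luciferase fusion and unfused red luciferase, in 0.5% FBS medium; compounds up to 46 uM, 4 h at 37C. Green/red luminescence ratio, filter-overlap corrected, fitted to concentration-response curves.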
MCF10A rerep – induces DNA re-replication in MCF 10a normal breast cells; Potency, µM (titrated, usually from 46.1 µM), usual class: activators; 2.9% of 350,000 active; AID 624296; MCF 10A DNA re-replication, Hoechst nuclear intensity, 48 h; further: nearly all actives have a fitted effect of over 50% in size
Giardia kill – kills Giardia lamblia | AID 540267 | Giardia lamblia trophozoite viability | activity change, % at 7.66 µM, hits read low | 0.15% of 340,000 active; in the data active means activity change below about -80%; inconclusive means between about -30% and that limit;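 further: parasites exposed to compound for two days anaerobically before the ATP read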
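Killing of trophozoites was scored by loss of ATP luminescence after a 48 hrs anaerobic exposure to compounds at 37 deg C, using 100 cells per well.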
Gal4-VP16 FLuc – Gal4-VP16 reporter inhibition counter-screen | 3.5% of 310,000 active | AID 2546 | Potency, µM (titrated, usually from 53.6 µM), actives largely listed as inhibitors | Drosophila S2 Gal4-VP16 UAS-luciferase, luminescence, 20 h;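 further: Gal4-VP16 expression switched on by copper sulfate through the metallothionein promoter; nearly all actives have a fitted effect of over 50% in size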
Large screens that a line does not name were inactive. In the library only some 8.3% were active in any assay of this set; here they are far more common. Unless noted, the call rests on the fitted dose curve; in most records, active means well fitted curve in the direction sought with a large enough effect; inconclusive means small, poorly fitted or top-dose-only effect, or another doubt; inactive means no such curve, though single readings can be large; an effect the other way counts as inactive or inconclusive.

O=C(CSCc1ccccc1Cl)NN=C1CCCCCC1	none
CSc1ccccc1OCc1cc(C(=O)N(C)Cc2cc(C)[nH]n2)no1	BCR signal inh inconclusive
CSc1ccccc1NC(=S)Nc1cc(C)cc(C)c1	RORgamma inh 6.31µM, Gal4-VP16 FLuc 14.1µM
COc1cc(C(=O)OCC(=O)N(CC(C)C)C2CCS(=O)(=O)C2)cc(OC)c1C (centres undefined)	MCF10A rerep inconclusive (no result: RORgamma inh, Gal4-VP16 FLuc)
Nc1c(C(=O)Nc2ccc(Cl)cc2)sc2nc(N3CCOCC3)c3c(c12)CCCC3	BCR signal inh inconclusive, MCF10A rerep 2.1µM
CCOc1ccc2nc(SC3CC(=O)N(c4ccc(OC)cc4)C3=O)sc2c1 (centres undefined)	RORgamma inh 16µM, SW480 rereplic inconclusive, MCF10A rerep inconclusive, Gal4-VP16 FLuc inconclusive
CCC(=O)c1cn(CC(=O)Nc2cccc(OC)c2)c2ccccc12	none
CCn1c(C)cc(C(=O)CSc2nnc(-c3ccco3)o2)c1C	SW480 rereplic 6.51µM (no result: RORgamma inh, Gal4-VP16 FLuc)
CCOC(=O)c1[nH]c(C)c(C(=O)Nc2ccc(C)cc2C)c1C	RORgamma inh inconclusive, SW480 rereplic 10µM, MCF10A rerep 13µM
O=C(NCc1ccco1)/C(=C\c1ccco1)NC(=O)c1ccccc1Cl	SW480 rereplic 11.6µM, BCR signal inh inconclusive
S=c1[nH]nc(-c2ccc(Cl)cc2Cl)n1Cc1ccccc1	RORgamma inh 2.8µM, BCR signal inh inconclusive, Gal4-VP16 FLuc 5.6µM
CCOC(=O)C(C(C)=O)c1c(Br)c(O)c(O)c2c(C(=O)c3ccc(C)cc3)coc12 (centres undefined)	RORgamma inh 12.6µM, SW480 rereplic inconclusive, BCR signal inh inconclusive, MCF10A rerep inconclusive, Gal4-VP16 FLuc 15.8µM
COCCN(CC(=O)Nc1cccc(C)c1C)C(=O)Cn1cnc2ccccc2c1=O	none (no result: RORgamma inh, Gal4-VP16 FLuc)
CN(C)c1ccc(N=Nc2ccccc2Br)cc1	RORgamma inh 8.91µM, BCR signal inh inconclusive, Gal4-VP16 FLuc inconclusive
Cc1ccccc1OCc1nnc(SCCN2CCCC2)n1-c1ccccc1	RORgamma inh 11µM, BCR signal inh inconclusive, Gal4-VP16 FLuc inconclusive
CCOC(=O)c1c(CSc2nc(C)cc(C)c2C#N)n(C)c2cc(Br)c(OC(C)=O)cc12	none
O=C(Nc1nccs1)C1(S(=O)(=O)c2ccc(Cl)cc2)CC1	RORgamma inh 7.08µM, BCR signal inh inconclusive, Gal4-VP16 FLuc inconclusive
O=C(NC(=S)N1CCc2ccccc21)c1ccc(Br)o1	RORgamma inh 0.25µM, BCR signal inh inconclusive, Gal4-VP16 FLuc 0.32µM
O=C(/C=C/c1ccc(F)cc1)Nc1ccc(S(=O)(=O)N2CCOCC2)cc1	none
COc1ccc(/C=N/Nc2cc(C)nc(-n3nc(C)cc3C)n2)cc1	RORgamma inh 0.32µM, SW480 rereplic inconclusive, BCR signal inh inconclusive, MCF10A rerep inconclusive, Gal4-VP16 FLuc 0.35µM
COC(=O)/C(=C\Nc1ccc(Cl)cc1Cl)NC(=O)c1ccc(OC)cc1	SW480 rereplic 6.51µM, MCF10A rerep 18.4µM
CCNC(=S)Nc1cc(-c2ccc(Cl)cc2)[nH]n1	RORgamma inh 6.31µM, Gal4-VP16 FLuc 11.2µM
C/C(=N\O)c1ncc(C(F)(F)F)cc1Cl	none
Cc1ccc(C(=O)c2c3ccc([N+](=O)[O-])cc3[n+]([O-])n2CCCC(N)=O)cc1	BCR signal inh inconclusive, Giardia kill inconclusive (no result: RORgamma inh, Gal4-VP16 FLuc)
COc1cccc(NC(=O)Nc2cccc(C)n2)c1	none
CCCC(=O)NC(=S)Nc1ccc(Cl)cn1	RORgamma inh 3.5µM, BCR signal inh inconclusive, Gal4-VP16 FLuc 6.3µM
COc1cccc(N2CCN(C(=O)CN3C(=O)NC(C)(c4ccc5ccccc5c4)C3=O)CC2)c1 (centres undefined)	none (no result: RORgamma inh, Gal4-VP16 FLuc)
CCCSc1nnc(NC(=O)c2nc(SC)ncc2Cl)s1	RORgamma inh 12.6µM
O=C(O)c1ccccc1/C=N/Nc1nc(N2CCCCC2)nc(N2CCCCC2)n1	none (no result: SW480 rereplic, MCF10A rerep, Giardia kill)
S=c1nc(C2COc3ccccc3O2)[nH][nH]1 (centres undefined)	RORgamma inh 13µM

Screens as filed in PubChem.
